# In publication PMC7862700, “An all-to-all approach to the identification of sequence-specific readers for epigenetic DNA modifications on cytosine”:
# Assays:
# Assay in all cases: DAPPL (digital affinity profiling via proximity ligation, sequencing); 10 mM Tris-HCl pH 7.5, 50 mM NaCl, 1 mM DTT, 4% glycerol, room temperature, 30 min; GST-TFs on glutathione beads, 16-mer random dsDNA library, 0.1% formaldehyde crosslink after washing; high values mean tight binding
# FLI1 = target: T1, FLI1 (Homo sapiens, UniProt Q01543 1-452); settings: protein: recombinant; tags: N-terminal GST; dsDNA, one strand shown
# T1 sequence: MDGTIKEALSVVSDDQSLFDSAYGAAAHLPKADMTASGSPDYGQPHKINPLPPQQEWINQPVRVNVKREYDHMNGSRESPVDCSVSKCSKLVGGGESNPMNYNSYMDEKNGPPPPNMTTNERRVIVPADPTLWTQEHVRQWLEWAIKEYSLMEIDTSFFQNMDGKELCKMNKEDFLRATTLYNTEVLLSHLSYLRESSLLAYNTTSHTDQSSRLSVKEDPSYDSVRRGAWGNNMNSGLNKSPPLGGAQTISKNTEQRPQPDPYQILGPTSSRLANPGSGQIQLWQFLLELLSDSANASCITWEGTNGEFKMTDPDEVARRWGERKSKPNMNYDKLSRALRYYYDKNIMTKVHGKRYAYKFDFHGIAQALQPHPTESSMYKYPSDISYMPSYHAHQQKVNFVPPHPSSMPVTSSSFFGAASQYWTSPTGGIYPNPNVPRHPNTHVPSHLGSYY
# How it was run: (§1)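 Human transcription factors fused to GST were expressed in yeast, captured on glutathione beads, given DNA barcodes and pooled with a GST-only negative control. Pools were incubated with 200 nmole of a 16-mer random double-stranded DNA library in Tris/NaCl/DTT/glycerol buffer at room temperature for 30 min. They were then washed, crosslinked with 0.1% formaldehyde, proximity-ligated (BsaI/T4 ligase, 1 h, 37 °C), PCR-amplified and sequenced on an Illumina NextSeq500. Binding signal is each 6-mer's read frequency for a factor divided by its frequency for the GST control.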
# ELK1 = target: T2, ELK1 (Homo sapiens, UniProt P19419 1-428); settings: protein: recombinant; tags: N-terminal GST; dsDNA, one strand shown
# T2 sequence: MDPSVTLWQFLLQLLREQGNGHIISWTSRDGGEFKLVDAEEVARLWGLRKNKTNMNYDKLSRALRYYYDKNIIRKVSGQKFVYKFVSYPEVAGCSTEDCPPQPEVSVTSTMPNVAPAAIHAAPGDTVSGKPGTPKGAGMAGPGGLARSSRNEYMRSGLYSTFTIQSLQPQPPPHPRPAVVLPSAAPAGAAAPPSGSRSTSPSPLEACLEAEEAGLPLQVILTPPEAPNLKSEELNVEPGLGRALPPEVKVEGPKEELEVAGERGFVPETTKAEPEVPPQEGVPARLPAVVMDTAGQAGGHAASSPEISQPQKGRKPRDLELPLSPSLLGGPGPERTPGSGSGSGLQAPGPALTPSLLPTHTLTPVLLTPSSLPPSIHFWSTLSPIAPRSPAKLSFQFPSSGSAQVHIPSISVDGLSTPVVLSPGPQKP
# How it was run: as §1
# GABPA = target: T3, GABPA (Homo sapiens, UniProt Q06546 1-454); settings: protein: recombinant; tags: N-terminal GST; dsDNA, one strand shown
# T3 sequence: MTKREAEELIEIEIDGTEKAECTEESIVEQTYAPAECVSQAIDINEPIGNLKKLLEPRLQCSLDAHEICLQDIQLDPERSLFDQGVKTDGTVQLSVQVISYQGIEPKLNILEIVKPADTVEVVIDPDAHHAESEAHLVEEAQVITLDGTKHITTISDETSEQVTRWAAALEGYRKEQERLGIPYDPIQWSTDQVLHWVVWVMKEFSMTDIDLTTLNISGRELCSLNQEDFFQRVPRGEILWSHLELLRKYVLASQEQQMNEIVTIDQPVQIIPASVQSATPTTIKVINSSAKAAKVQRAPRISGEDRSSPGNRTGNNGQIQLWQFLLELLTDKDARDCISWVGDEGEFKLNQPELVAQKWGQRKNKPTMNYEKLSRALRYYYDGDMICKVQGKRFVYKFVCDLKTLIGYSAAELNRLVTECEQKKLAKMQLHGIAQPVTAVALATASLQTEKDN
# How it was run: as §1
# ERG = target: T4, ERG (Homo sapiens, UniProt P11308 1-479); settings: protein: recombinant; tags: N-terminal GST; dsDNA, one strand shown
# T4 sequence: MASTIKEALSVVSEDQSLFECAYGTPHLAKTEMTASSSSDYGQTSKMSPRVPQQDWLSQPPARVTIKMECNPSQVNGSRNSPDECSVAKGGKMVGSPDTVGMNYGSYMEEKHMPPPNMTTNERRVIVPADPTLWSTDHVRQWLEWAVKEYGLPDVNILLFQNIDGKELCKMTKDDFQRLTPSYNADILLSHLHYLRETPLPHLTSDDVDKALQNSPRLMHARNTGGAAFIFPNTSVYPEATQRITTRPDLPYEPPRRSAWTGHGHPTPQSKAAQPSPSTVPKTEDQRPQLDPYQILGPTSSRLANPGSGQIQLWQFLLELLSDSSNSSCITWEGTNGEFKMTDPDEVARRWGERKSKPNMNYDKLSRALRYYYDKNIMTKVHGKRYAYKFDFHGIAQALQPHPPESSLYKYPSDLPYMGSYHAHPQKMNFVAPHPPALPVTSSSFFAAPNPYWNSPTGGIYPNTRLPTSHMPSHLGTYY
# How it was run: as §1
# ELF1 = ELF1 (Homo sapiens, UniProt P32519 1-619); settings: protein: recombinant; tags: N-terminal GST; dsDNA, one strand shown
# How it was run: as §1
# EHF = target: T5, EHF (Homo sapiens, UniProt Q9NZC4 1-300); settings: protein: recombinant; tags: N-terminal GST; dsDNA, one strand shown
# T5 sequence: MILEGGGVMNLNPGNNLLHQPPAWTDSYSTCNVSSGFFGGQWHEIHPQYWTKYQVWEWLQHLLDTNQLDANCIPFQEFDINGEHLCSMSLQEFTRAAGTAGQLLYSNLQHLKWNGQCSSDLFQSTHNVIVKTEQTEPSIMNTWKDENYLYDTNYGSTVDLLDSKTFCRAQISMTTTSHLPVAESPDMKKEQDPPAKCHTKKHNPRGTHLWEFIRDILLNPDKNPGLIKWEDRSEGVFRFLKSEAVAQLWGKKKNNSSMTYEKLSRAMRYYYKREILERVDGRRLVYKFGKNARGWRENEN
# How it was run: as §1
# SPI1 = SPI1 (Homo sapiens, UniProt P17947 1-270); settings: protein: recombinant; tags: N-terminal GST; dsDNA, one strand shown
# How it was run: as §1
# SPIB = SPIB (Homo sapiens, UniProt Q01892 1-262); settings: protein: recombinant; tags: N-terminal GST; dsDNA, one strand shown
# How it was run: as §1
# ELK3 = target: T6, ELK3 (Homo sapiens, UniProt P41970 1-407); settings: protein: recombinant; tags: N-terminal GST; dsDNA, one strand shown
# T6 sequence: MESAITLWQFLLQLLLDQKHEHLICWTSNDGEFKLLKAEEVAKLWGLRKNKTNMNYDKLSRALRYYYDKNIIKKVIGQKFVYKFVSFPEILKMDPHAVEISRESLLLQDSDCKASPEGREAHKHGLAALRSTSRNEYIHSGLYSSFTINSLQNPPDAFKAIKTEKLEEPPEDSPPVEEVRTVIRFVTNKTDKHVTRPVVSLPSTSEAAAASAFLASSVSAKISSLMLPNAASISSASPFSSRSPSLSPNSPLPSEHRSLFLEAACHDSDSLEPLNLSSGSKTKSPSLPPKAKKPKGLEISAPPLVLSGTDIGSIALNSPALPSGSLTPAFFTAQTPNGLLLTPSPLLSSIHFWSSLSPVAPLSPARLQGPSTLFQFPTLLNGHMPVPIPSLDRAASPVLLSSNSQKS
# How it was run: as §1
# FEV = target: T7, FEV (Homo sapiens, UniProt Q99581 1-238); settings: protein: recombinant; tags: N-terminal GST; dsDNA, one strand shown
# T7 sequence: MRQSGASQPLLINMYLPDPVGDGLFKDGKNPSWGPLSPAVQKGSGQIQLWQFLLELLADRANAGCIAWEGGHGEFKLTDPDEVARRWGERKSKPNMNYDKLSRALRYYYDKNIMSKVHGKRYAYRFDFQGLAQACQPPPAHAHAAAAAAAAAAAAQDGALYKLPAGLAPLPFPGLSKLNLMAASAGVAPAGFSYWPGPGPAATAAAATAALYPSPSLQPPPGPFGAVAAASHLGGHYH
# How it was run: as §1
# ETV5 = ETV5 (Homo sapiens, UniProt P41161 1-510); settings: protein: recombinant; tags: N-terminal GST; dsDNA, one strand shown
# How it was run: as §1
# HSF1 = HSF1 (Homo sapiens, UniProt Q00613 1-529); settings: protein: recombinant; tags: N-terminal GST; chain copies: 3; dsDNA, one strand shown
# How it was run: as §1
# SPIC = target: T8, SPIC (Homo sapiens, UniProt Q8N5J4 1-248); settings: protein: recombinant; tags: N-terminal GST; dsDNA, one strand shown
# T8 sequence: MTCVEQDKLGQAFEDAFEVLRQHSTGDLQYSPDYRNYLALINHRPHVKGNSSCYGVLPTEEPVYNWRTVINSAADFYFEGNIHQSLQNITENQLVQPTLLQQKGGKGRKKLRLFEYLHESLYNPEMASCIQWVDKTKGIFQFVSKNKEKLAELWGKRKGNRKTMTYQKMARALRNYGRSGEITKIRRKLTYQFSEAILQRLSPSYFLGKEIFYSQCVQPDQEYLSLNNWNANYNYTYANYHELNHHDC
# How it was run: as §1
# ELF4 = ELF4 (Homo sapiens, UniProt Q99607 1-663); settings: protein: recombinant; tags: N-terminal GST; dsDNA, one strand shown
# How it was run: as §1
# ELK4 = target: T9, ELK4 (Homo sapiens, UniProt P28324-2 1-405); settings: protein: recombinant; tags: N-terminal GST; dsDNA, one strand shown
# T9 sequence: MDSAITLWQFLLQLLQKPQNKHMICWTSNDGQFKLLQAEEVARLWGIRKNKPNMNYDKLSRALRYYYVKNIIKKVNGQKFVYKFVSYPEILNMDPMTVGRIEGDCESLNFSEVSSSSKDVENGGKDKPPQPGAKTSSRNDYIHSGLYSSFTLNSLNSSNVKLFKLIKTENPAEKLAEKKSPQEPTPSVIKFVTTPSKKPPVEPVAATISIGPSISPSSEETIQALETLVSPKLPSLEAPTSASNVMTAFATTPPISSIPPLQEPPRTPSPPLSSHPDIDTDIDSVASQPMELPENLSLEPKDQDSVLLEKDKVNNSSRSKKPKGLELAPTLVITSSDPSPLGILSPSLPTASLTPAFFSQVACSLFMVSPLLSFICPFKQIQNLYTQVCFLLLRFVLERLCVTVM
# How it was run: as §1
# ETV2 = target: T10, ETV2 (Homo sapiens, UniProt O00321 1-342); settings: protein: recombinant; tags: N-terminal GST; dsDNA, one strand shown
# T10 sequence: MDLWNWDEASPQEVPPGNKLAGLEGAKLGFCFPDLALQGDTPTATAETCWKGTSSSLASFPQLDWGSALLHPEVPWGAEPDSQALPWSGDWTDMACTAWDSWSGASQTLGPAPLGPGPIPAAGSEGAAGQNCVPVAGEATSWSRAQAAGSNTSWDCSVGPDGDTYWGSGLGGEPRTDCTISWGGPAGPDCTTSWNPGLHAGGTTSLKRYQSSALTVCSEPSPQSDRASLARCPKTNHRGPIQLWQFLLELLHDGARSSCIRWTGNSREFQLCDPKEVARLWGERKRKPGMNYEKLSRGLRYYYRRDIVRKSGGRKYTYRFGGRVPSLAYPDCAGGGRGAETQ
# How it was run: as §1
# ELF3 = target: T11, ELF3 (Homo sapiens, UniProt P78545 1-371); settings: protein: recombinant; tags: N-terminal GST; dsDNA, one strand shown
# T11 sequence: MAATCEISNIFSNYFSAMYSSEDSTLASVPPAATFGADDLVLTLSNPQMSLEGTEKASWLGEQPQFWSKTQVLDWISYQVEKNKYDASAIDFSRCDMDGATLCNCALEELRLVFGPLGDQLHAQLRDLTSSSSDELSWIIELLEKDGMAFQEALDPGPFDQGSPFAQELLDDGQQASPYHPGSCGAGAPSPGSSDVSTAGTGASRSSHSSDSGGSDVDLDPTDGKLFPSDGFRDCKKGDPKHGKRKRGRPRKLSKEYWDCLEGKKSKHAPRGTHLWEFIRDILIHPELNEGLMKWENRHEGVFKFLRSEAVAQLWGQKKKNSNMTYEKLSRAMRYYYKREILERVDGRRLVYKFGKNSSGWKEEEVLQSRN
# How it was run: as §1
# CRX = CRX (Homo sapiens, UniProt O43186 1-299); settings: protein: recombinant; tags: N-terminal GST; dsDNA, one strand shown
# How it was run: as §1
# ETV1 = ETV1 (Homo sapiens, UniProt P50549 1-477); settings: protein: recombinant; tags: N-terminal GST; dsDNA, one strand shown
# How it was run: as §1
# Sequence of SPIB (Q01892 whole entry): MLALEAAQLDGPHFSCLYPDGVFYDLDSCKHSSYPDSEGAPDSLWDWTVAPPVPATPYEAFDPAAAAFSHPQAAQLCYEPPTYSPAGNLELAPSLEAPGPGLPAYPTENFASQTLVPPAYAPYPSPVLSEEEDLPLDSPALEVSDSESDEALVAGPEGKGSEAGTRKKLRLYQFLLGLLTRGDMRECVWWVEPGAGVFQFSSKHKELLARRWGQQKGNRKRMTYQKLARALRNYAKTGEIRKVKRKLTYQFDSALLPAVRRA
# Sequence of ETV1 (P50549 whole entry): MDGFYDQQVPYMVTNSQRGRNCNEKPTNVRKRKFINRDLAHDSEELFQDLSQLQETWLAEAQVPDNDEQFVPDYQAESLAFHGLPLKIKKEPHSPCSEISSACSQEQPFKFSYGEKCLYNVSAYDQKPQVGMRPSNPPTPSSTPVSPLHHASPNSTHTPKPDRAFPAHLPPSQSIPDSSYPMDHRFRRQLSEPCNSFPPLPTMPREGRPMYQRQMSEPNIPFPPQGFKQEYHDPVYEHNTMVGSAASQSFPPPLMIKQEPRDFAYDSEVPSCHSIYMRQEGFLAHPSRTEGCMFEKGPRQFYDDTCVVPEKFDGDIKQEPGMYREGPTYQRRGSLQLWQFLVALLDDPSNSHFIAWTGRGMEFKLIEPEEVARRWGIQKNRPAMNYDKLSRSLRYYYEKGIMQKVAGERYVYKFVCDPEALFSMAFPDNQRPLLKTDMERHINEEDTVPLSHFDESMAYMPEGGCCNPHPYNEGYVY
# Sequence of HSF1 (Q00613 whole entry): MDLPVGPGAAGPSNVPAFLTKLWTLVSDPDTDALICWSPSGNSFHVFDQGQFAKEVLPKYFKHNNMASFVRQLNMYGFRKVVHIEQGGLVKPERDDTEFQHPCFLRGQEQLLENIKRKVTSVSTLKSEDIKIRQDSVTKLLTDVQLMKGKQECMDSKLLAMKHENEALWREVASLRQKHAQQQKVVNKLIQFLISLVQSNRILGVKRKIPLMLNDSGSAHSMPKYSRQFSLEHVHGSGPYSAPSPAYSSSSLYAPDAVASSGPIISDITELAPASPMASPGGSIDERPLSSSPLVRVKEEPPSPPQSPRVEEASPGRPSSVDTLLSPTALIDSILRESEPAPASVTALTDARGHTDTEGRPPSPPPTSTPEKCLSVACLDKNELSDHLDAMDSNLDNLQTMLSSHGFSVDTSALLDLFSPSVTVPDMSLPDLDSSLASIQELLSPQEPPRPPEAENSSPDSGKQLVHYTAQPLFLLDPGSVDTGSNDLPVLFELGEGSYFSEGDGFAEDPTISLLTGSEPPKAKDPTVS
# Sequence of ELF4 (Q99607 whole entry): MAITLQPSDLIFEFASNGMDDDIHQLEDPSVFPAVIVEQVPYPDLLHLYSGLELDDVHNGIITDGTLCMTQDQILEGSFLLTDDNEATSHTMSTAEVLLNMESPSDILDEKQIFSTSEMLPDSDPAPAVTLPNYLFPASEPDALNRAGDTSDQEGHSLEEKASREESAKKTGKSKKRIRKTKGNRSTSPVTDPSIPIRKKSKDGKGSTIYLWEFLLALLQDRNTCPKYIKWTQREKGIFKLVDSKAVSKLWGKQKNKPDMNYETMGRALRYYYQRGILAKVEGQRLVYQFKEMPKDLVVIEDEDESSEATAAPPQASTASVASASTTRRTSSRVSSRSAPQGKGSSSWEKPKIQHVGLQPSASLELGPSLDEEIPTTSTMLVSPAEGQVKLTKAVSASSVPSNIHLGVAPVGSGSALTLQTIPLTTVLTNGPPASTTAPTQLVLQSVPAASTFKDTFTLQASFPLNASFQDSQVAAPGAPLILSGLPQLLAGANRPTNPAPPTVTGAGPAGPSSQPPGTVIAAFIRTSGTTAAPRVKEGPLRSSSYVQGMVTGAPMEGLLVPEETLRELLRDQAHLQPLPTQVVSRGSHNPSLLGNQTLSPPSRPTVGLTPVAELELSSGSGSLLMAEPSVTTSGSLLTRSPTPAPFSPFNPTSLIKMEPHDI
# Sequence of ETV5 (P41161 whole entry): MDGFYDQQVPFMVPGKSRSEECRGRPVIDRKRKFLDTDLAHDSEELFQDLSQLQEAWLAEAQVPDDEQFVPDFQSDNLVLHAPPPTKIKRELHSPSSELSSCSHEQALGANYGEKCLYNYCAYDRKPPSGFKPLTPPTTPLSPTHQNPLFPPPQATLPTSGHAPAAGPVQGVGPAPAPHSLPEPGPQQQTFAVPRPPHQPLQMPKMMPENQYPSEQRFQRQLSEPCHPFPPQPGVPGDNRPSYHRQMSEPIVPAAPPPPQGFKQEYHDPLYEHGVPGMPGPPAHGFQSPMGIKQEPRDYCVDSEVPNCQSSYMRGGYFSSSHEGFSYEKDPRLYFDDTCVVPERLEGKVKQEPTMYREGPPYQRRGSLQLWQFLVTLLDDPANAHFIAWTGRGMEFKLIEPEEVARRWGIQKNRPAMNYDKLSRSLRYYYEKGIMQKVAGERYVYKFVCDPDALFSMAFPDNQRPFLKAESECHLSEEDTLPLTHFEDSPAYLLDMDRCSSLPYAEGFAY
# Sequence of CRX (O43186 whole entry): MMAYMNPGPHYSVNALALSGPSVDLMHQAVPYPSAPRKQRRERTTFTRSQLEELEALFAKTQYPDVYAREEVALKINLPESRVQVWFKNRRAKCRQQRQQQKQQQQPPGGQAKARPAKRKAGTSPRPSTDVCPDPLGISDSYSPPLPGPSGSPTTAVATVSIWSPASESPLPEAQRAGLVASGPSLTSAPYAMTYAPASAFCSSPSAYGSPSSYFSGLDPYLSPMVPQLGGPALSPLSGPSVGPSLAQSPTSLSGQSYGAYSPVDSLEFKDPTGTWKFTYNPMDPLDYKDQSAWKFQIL
# Sequence of ELF1 (P32519 whole entry): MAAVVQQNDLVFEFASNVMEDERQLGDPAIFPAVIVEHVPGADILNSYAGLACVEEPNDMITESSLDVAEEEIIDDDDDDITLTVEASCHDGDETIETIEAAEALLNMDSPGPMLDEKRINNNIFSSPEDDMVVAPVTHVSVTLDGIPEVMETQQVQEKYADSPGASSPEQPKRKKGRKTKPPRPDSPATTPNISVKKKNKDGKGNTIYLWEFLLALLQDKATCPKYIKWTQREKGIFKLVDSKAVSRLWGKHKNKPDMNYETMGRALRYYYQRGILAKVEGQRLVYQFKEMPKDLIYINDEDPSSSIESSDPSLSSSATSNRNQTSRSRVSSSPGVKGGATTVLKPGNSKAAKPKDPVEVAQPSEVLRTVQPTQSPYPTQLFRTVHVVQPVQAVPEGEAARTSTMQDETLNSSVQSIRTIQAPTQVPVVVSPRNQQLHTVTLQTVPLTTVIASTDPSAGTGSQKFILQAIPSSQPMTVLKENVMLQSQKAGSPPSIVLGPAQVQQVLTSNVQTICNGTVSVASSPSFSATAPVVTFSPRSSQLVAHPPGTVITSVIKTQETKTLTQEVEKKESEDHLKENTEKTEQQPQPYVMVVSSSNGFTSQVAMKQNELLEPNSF
sequence,measurement,setting,value
CTCGAC,binding signal,FLI1,"1.49 fold enrichment (6-mer frequency, TF over GST control)"
same,binding signal,ELK1,"1.47 fold enrichment (6-mer frequency, TF over GST control)"
same,binding signal,GABPA,"1.53 fold enrichment (6-mer frequency, TF over GST control)"
same,binding signal,ERG,"1.47 fold enrichment (6-mer frequency, TF over GST control)"
same,binding signal,ELF1,"1.53 fold enrichment (6-mer frequency, TF over GST control)"
same,binding signal,EHF,"1.46 fold enrichment (6-mer frequency, TF over GST control)"
same,binding signal,SPI1,"1.34 fold enrichment (6-mer frequency, TF over GST control)"
same,binding signal,SPIB,"1.33 fold enrichment (6-mer frequency, TF over GST control)"
same,binding signal,ELK3,"1.36 fold enrichment (6-mer frequency, TF over GST control)"
same,binding signal,FEV,"1.41 fold enrichment (6-mer frequency, TF over GST control)"
same,binding signal,ETV5,"1.47 fold enrichment (6-mer frequency, TF over GST control)"
same,binding signal,HSF1,"1.77 fold enrichment (6-mer frequency, TF over GST control)"
same,binding signal,SPIC,"1.58 fold enrichment (6-mer frequency, TF over GST control)"
same,binding signal,ELF4,"1.58 fold enrichment (6-mer frequency, TF over GST control)"
same,binding signal,ELK4,"1.49 fold enrichment (6-mer frequency, TF over GST control)"
same,binding signal,ETV2,"1.39 fold enrichment (6-mer frequency, TF over GST control)"
same,binding signal,ELF3,"1.31 fold enrichment (6-mer frequency, TF over GST control)"
same,binding signal,CRX,"1.32 fold enrichment (6-mer frequency, TF over GST control)"
same,binding signal,ETV1,"1.58 fold enrichment (6-mer frequency, TF over GST control)"
